This is an account of results in PubChem BioAssay (NCI).

Structures are written as SMILES. About 83,000 compounds went through this panel and 20% of them were active in at least one assay; those are over-represented in the sample as a whole.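 Results are percent growth after 48 hours of single-concentration exposure. 100 means growth as in untreated cells, lower positive values show inhibition; negative values down to -100 show cell death.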 Unmarked numbers belong to inactive results. Active and inactive are the calls of the source. How the source made its calls: active means growth percent below 10; inactive means the rest.

Some test systems named below: SK-MEL-2 melanoma; EKVX NSCLC; SN12C renal; UO-31 renal; TK-10 renal; ACHN renal; A498 renal; CCRF-CEM leukemia; MOLT-4 leukemia; SR leukemia; OVCAR-8 ovarian; OVCAR-5 ovarian; OVCAR-4 ovarian; SK-OV-3 ovarian; IGROV1 ovarian; OVCAR-3 ovarian; HS 578T breast; NCI/ADR-RES ovarian; RPMI-8226 leukemia.
Experiment in all cases: NCI-60 one-dose screen, 48 h (100 = growth as untreated, 0 = no growth, -100 = all killed)
Common to all, as to settings: 10 µM unless noted

On to `Cc1cc2nc3[nH]c4ccccc4c3nc2cc1C`, for which the growth with SK-MEL-2 melanoma was 104%; in the experiment on EKVX NSCLC, 79.3%; in the experiment on SN12C renal, 83.4%; in the experiment on UO-31 renal, 68.4%; with TK-10 renal, 107%; in the experiment with ACHN renal it was 91.9%. Also, the growth was 121% with A498 renal; 76.2% in the experiment with CCRF-CEM leukemia; 89.7% in the experiment with MOLT-4 leukemia; 14.2% in the experiment on SR leukemia; 62.3% in the experiment with OVCAR-8 ovarian; 102% in the experiment on OVCAR-5 ovarian. For the same compound, the growth with OVCAR-4 ovarian was 82.8%; in the experiment on SK-OV-3 ovarian, 86.2%; in the experiment on IGROV1 ovarian, -6.27% (active); with OVCAR-3 ovarian it was 92%; in the experiment with HS 578T breast, 1.63% (active); in the experiment with NCI/ADR-RES ovarian, 78.9%.

Take `FC(F)(F)Oc1ccc2nc3nc4ccc[nH]c4cc3c2c1`: the growth in the experiment with SK-MEL-2 melanoma is 98%; in the experiment on EKVX NSCLC, 62.8%; with SN12C renal it was 87.5%; in the experiment with UO-31 renal, 61.8%; in the experiment with TK-10 renal, 64.7%; in the experiment on ACHN renal, 56.4%. The growth in the experiment with A498 renal is 98.1%; in the experiment on CCRF-CEM leukemia, 75.7%; in the experiment with MOLT-4 leukemia, 68.9%; in the experiment with SR leukemia it was 43.9%; in the experiment on RPMI-8226 leukemia, 71.7%; in the experiment on OVCAR-8 ovarian it was 69.9%. The growth with OVCAR-5 ovarian is 115%; in the experiment with OVCAR-4 ovarian, 31.5%; in the experiment with SK-OV-3 ovarian, 63.8%; in the experiment on IGROV1 ovarian, 74.6%; with OVCAR-3 ovarian it was 98.2%; in the experiment on HS 578T breast, 56.7%. The growth in the experiment on NCI/ADR-RES ovarian was 85.8%.

Regarding `Clc1ccc2nc3nc4ccc[nH]c4cc3c2c1`, the growth with SK-MEL-2 melanoma was 88.5%; with EKVX NSCLC, 68.2%; in the experiment with SN12C renal it was 90.8%; in the experiment on UO-31 renal, 78.4%; in the experiment on TK-10 renal it was 43.1%; with ACHN renal, 85.9%. Further, the growth in the experiment with A498 renal is 109%; in the experiment with CCRF-CEM leukemia, 71.4%; in the experiment with MOLT-4 leukemia, 80.5%; with SR leukemia, 39.6%; in the experiment on RPMI-8226 leukemia it was 65.5%; with OVCAR-8 ovarian it was 87.4%. For the same compound, the growth was 127% with OVCAR-5 ovarian; 49.2% in the experiment on OVCAR-4 ovarian; 98.1% in the experiment on SK-OV-3 ovarian; 83.1% in the experiment on OVCAR-3 ovarian; 92.2% with HS 578T breast; 88.3% with NCI/ADR-RES ovarian.

For the compound `CN1CCN(c2nc(NCCCNc3ccnc4cc(Cl)ccc34)c3ccccc3n2)CC1`, the growth in the experiment on SK-MEL-2 melanoma was 80.7%; in the experiment on EKVX NSCLC, 77.3%; in the experiment with SN12C renal, 57.2%; in the experiment with UO-31 renal it was 37.3%; with TK-10 renal, 116%; with ACHN renal it was 50%. The growth in the experiment with A498 renal was 72.1%; in the experiment with CCRF-CEM leukemia, 18.6%; with MOLT-4 leukemia it was 18.6%; with SR leukemia, -25.3% (active); in the experiment on RPMI-8226 leukemia, 8.13% (active); with OVCAR-8 ovarian, 38.8%. In addition, the growth with OVCAR-5 ovarian was 84.8%; in the experiment on OVCAR-4 ovarian, 59.8%; in the experiment with SK-OV-3 ovarian, 66.6%; in the experiment on IGROV1 ovarian it was 70.7%; in the experiment with OVCAR-3 ovarian, 75.8%; in the experiment on NCI/ADR-RES ovarian, 96.3%.

Regarding `Clc1ccc2c(NCCCCNc3nc(N4CCOCC4)nc4ccccc34)ccnc2c1`, the growth in the experiment on SK-MEL-2 melanoma was 103%; with EKVX NSCLC, 45.2%; in the experiment with SN12C renal, -8.57% (active); with UO-31 renal, -89.7% (active); in the experiment with TK-10 renal, -63.1% (active); in the experiment with ACHN renal, -67.5% (active). Further, the growth in the experiment with A498 renal is 90.4%; in the experiment on CCRF-CEM leukemia, -21.7% (active); in the experiment with MOLT-4 leukemia, 17.6%; with SR leukemia, -18.9% (active); in the experiment with RPMI-8226 leukemia, -32.2% (active); with OVCAR-5 ovarian, 64.8%. The growth with OVCAR-4 ovarian was -13.1% (active); in the experiment on SK-OV-3 ovarian, 64.5%; in the experiment on IGROV1 ovarian it was 44.9%; in the experiment on OVCAR-3 ovarian, -71.2% (active); in the experiment on HS 578T breast, 91.8%; in the experiment on NCI/ADR-RES ovarian, 55.6%.

With `Cc1ccc(C(SCC(N)C(=O)O)(c2ccccc2)c2ccc(C)cc2)cc1` (stereo not drawn), the growth in the experiment with SK-MEL-2 melanoma is -24.4% (active); in the experiment with EKVX NSCLC, 43.1%; with SN12C renal it was 29.9%; in the experiment on UO-31 renal it was 38.6%; in the experiment on TK-10 renal, 60.7%; with ACHN renal it was 56.3%. In addition, the growth in the experiment with A498 renal is 29%; with CCRF-CEM leukemia, 6.28% (active); with MOLT-4 leukemia it was 13.8%; in the experiment on SR leukemia it was -29.8% (active); in the experiment on OVCAR-8 ovarian, -32.5% (active); with OVCAR-5 ovarian it was 6.69% (active). For the same compound, the growth in the experiment with OVCAR-4 ovarian is 61.5%; in the experiment with SK-OV-3 ovarian, 28.6%; in the experiment with IGROV1 ovarian, -32% (active); with OVCAR-3 ovarian it was -48% (active); in the experiment with HS 578T breast it was -45.6% (active); in the experiment on NCI/ADR-RES ovarian it was 7.01% (active).

Take `CN(C)[C@@H]1C(=O)C(C(=O)NCc2nc3[nH]cnc(=S)c3[nH]2)=C(O)[C@@]2(O)C(=O)C3=C(O)c4c(O)cccc4[C@@](C)(O)[C@H]3C[C@@H]12`: the growth with SK-MEL-2 melanoma was 13.1%; in the experiment with EKVX NSCLC, 88.8%; with SN12C renal it was 87.8%; in the experiment with UO-31 renal it was 47.4%; in the experiment on TK-10 renal, 22.7%; with ACHN renal it was 74%. In addition, the growth in the experiment on A498 renal was 101%; with CCRF-CEM leukemia, 14.1%; with MOLT-4 leukemia, 12.9%; with SR leukemia, 12.5%; in the experiment with OVCAR-8 ovarian, 7.48% (active); in the experiment with OVCAR-5 ovarian, 36.3%. Further, the growth in the experiment on OVCAR-4 ovarian is 39.8%; with SK-OV-3 ovarian, 19.9%; in the experiment on IGROV1 ovarian, 12.5%; with OVCAR-3 ovarian it was 38.7%; with HS 578T breast, 73.5%; in the experiment on NCI/ADR-RES ovarian, 30.5%.

On to `CN1CCN=C1c1ccc(NC(=O)c2ccc(C(=O)Nc3ccc(C4=NCCN4C)cc3)cc2)cc1`, for which the growth was 121% in the experiment with SK-MEL-2 melanoma; 89.1% with EKVX NSCLC; 98.1% in the experiment with SN12C renal; 82.3% with UO-31 renal; 90.4% in the experiment on TK-10 renal; 99.3% in the experiment with ACHN renal. The growth is 117% in the experiment on A498 renal; 110% in the experiment on CCRF-CEM leukemia; 100% in the experiment with MOLT-4 leukemia; 89.4% in the experiment on SR leukemia; 85.7% in the experiment on OVCAR-8 ovarian; 87.5% in the experiment on OVCAR-5 ovarian. Also, the growth with OVCAR-4 ovarian was 98.3%; in the experiment on SK-OV-3 ovarian, 96.5%; in the experiment on IGROV1 ovarian, 90.1%; in the experiment on OVCAR-3 ovarian, 109%; in the experiment on HS 578T breast it was 80.3%; with NCI/ADR-RES ovarian it was 100%.

`CC(=O)c1cc2c(N)c(C(=O)Nc3cccc4ccccc34)sc2nc1C`: the growth in the experiment with SK-MEL-2 melanoma was 36.5%; in the experiment on EKVX NSCLC, 46.4%; in the experiment on SN12C renal, 40.9%; in the experiment on UO-31 renal, 42.9%; in the experiment with TK-10 renal it was 56.2%; in the experiment on ACHN renal it was 47.6%. Also, the growth in the experiment with A498 renal is 13.6%; with CCRF-CEM leukemia, 6.95% (active); in the experiment on MOLT-4 leukemia, 24%; with SR leukemia, 12.7%; in the experiment with RPMI-8226 leukemia it was 10.2%; in the experiment with OVCAR-8 ovarian, 21.5%. Further, the growth with OVCAR-5 ovarian was 64%; in the experiment on OVCAR-4 ovarian, 59.6%; in the experiment on SK-OV-3 ovarian, 26.8%; in the experiment with OVCAR-3 ovarian it was -5.38% (active); in the experiment with HS 578T breast it was 38.2%; in the experiment with NCI/ADR-RES ovarian it was 16.3%.
